# VLA-4 inh = inhibition in human VLA-4 binding assay, primary screen, VLA-4 allosteric modulator project, MLPCN library, flow cytometry, VLA-4 expressing cells; Integrin alpha-4 (Homo sapiens), P13612; ligand binding flow cytometry; inhibition, % (about 7 µM as worked out from the volumes in the protocol); hit rate 0.2% among 330,000; in the data active means inhibition above about 50%
# CIT2-GFP yeast = modulators of CIT2-GFP expression in yeast, primary screen, S. cerevisiae, GFP fusion, multiplex flow cytometry, MLPCN library | hit rate 0.065% among 320,000 | S. cerevisiae CIT2-GFP strain, 3 h; 100 means same as DMSO wells | GFP response vs DMSO, % at 10 µM;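 active means GFP response relative to DMSO above a set limit, near the screen mean plus 3 SD, cut at about 150% in these data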;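 further: ratio of well median GFP fluorescence to mean of DMSO wells on the plate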
# MEP2-GFP yeast = modulators of MEP2-GFP levels in yeast, primary screen, S. cerevisiae, multiplex flow cytometry, MLPCN library; S. cerevisiae MEP2-GFP strain, 3 h; 100% = DMSO control level; GFP response vs DMSO, % at 10 µM; hit rate 0.51% among 330,000;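 active means GFP response versus DMSO above a set limit, roughly screen mean plus 3 SD, cut at about 180% in these data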;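 further: median GFP fluorescence of the barcode-gated MEP2-GFP cells per well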
# LAP4-GFP MLPCN = modulators of LAP4-GFP expression in yeast, primary screen, S. cerevisiae, multiplex flow cytometry, MLPCN library | 3 h; median GFP as percent of DMSO wells | GFP response vs DMSO, % at 10 µM | hit rate 0.34% among 320,000 | AID 2023, 2009;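 active means GFP response vs DMSO above a set limit, about the screen mean plus 3 SD, cut at about 150% in these data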
# AGP1-GFP MLPCN = modulators of AGP1-GFP expression in yeast TOR pathway, primary screen, cell-based, multiplex flow cytometry, S. cerevisiae, MLPCN library. hit rate 0.02% among 320,000. 3 h; GFP as percent of DMSO wells. AID 2066, 2009. GFP response vs DMSO, % at 10 µM;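 active means GFP response relative to DMSO above a set limit, near screen average plus 3 SD, cut at about 150% in these data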;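 further: median GFP channel fluorescence of the gated AGP1 strain per well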
# RPL19A-GFP yeast = RPL19A-GFP expression modulators in yeast, primary screen, cell-based, S. cerevisiae, multiplex flow cytometry, MLPCN; S. cerevisiae RPL19A-GFP strain, 3 h; hits give low values; hit rate 0.3% among 330,000; percent response vs DMSO, % at 10 µM;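 active means percent response vs DMSO below 50%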;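 further: median channel GFP fluorescence of the barcoded RPL19A-GFP strain; ratio of sample median GFP to plate DMSO average so 100% = DMSO; lower means less RPL19A-GFP as with rapamycin TOR inhibition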
# VLA-4 mod pick = retest of VLA-4 allosteric modulators, confirmation, cell-based, cherry-picked plates, U937, HUTS-21 LIBS antibody; inhibition, % at 6.7 µM; U937 cells, HUTS-21 LIBS mAb binding, flow cytometry; LDV ligand present at threefold Kd; hit rate 2% among 1,300; shares compounds with VLA-4 inh; in the data active means inhibition above about 40%;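 further: 0% = ligand without compound and 100% = no ligand background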
# Active calls of the source: *; . = no result shown. Only a sample is shown.
SMILES,VLA-4 inh,CIT2-GFP yeast,MEP2-GFP yeast,LAP4-GFP MLPCN,AGP1-GFP MLPCN,RPL19A-GFP yeast,VLA-4 mod pick
CCC(CO)(C(=O)OC1CC2CCC(C1)N2C)c1ccccc1 (stereo not drawn),-1.6,108.6,106.5,90.2,100.0,102.3,.
COc1ccc(-n2c(CN3CCOCC3)nc3ccccc3c2=O)c(OC)c1,6.5,98.4,99.6,81.6,91.5,96.0,.
COc1cc(C(=O)OC2C[C@H]3CC[C@@H](C2)N3C)ccc1O (stereo partly drawn),11.1,112.0,118.6,105.2,109.0,117.2,2.4
O=C(c1ccc(N2CC3CC(C2)c2cccc(=O)n2C3)c([N+](=O)[O-])c1)N1CCCC1 (stereo not drawn),5.5,119.1,107.1,101.2,105.5,107.5,.
COc1cccc(-c2sc3ccccc3c2-c2ccc(OCCN3CCOCC3)cc2)c1,17.1,76.0,93.2,132.5,87.5,82.7,-1.4
CN1CCN(CCC(=O)OC2CC3CCC(C2)N3C)CC1 (stereo not drawn),12.0,95.1,93.1,90.6,91.8,103.7,.
CCCC(C)C(=O)NC1CCSC1=O (stereo not drawn),-1.7,107.1,103.8,102.4,105.5,102.9,.
COc1cc(C(=O)OC2C[C@H]3CC[C@@H](C2)N3)ccc1O (stereo partly drawn),2.4,107.6,108.2,98.8,104.1,104.9,-3.2
